The values below come from the supplement of paper PMC11417369.

± gives the standard deviation of the averaged measurements. Whole data set: some 25,000 sequences, median “ln(normalized median fluorescence intensity)” near 7.9, cut for the highest 2% near 11. Only a selection was taken, and the highest values are over-represented in it overall.

The subject of this assay is PfAP2-I AP2 domain 3 (GST-tagged). Description: gcPBM binding intensity (ln(normalized median fluorescence intensity)); higher = stronger DNA binding. Put shortly: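 After 1 h on an Agilent 4 × 180k array of primer-extended double-stranded 36-bp intergenic genomic probes and negative controls, bound GST-tagged P. falciparum DNA-binding domains were detected with Alexa488 anti-GST antibody and scanned at 488 nm. The domains had been expressed in E. coli, and binding took place in 1× PBS with 1% milk, 0.2 mg/ml BSA, 0.5% salmon testes DNA and 0.03% Triton X-100. Binding intensity is the highest Masliner-normalised natural-log median intensity across replicate spots of either probe orientation.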
“ATTAAAATTTAAAATACACACACATATATATAATAT [CACACA_site8612]”: the “gcPBM binding intensity (ln)” value is 7.91 ± 0.42.

For the sequence “AAATAAAGAATATAAATACACACTTAAATATATATT [CACACA_site4007]”, the “gcPBM binding intensity (ln)” value was 7.58 ± 0.61. To “AATTAACCCTAATTTTGTACATATTCCTTTTCTCAT [XGTACX_site46]” belongs 7.92 ± 1; to “TTGTGTAAATGTTAAGTGCATTTGGTAAAATATAAA [GTGCAC_site9699]”, 9.51 ± 0.11; to “ATTTTTTTTTAATGCAATATATTTTGAAAATTTTAT [CACACA_negctrl_site753]”, 8.62 ± 0.27. To TTCTCATTCAAATTAGTGCATTTTTGTTATTACATT belongs 9.81 ± 0.2; to “GAAAGAAGCATAAATGTACACACATATTTATATATT [CACACA_site8368]”, 7.74 ± 0.4; to CTTATAAGAATACTAGTGCACATAATTTAACGAAAA, 11 ± 0.59. With “CATTTATATAAAAGAACACACATATAAAATATTATT [CACACA_site3601]” the figure was 7.66 ± 0.52; with “ATTATGTATACATAAACACACATATATATAAAAAAA [CACACA_site262]”, 7.92 ± 0.64; with “TAATAATCAAGTTAACGTACAAAATCATCTATAGAA [XGTACX_site5921]”, 8.03 ± 0.13.

On to ATATATATATATGTAGTGCATTTTATATATAATATT, for which the “gcPBM binding intensity (ln)” value was found to be 9.875 ± 0.035. With ACAATAAATATGTGGTTGCACTTATAATATATTTAT the figure was 8.66 ± 0.4. As to TAATTATTCTATTAAGTGCATATATTTTTAAAAAGA, the “gcPBM binding intensity (ln)” value is 9.89 ± 0.3. To “TATAGTTTTGAAAACAAACACACAAAAAAAAAAAAA [CACACA_site1691]” belongs 8.07 ± 0.7. To “TATATATATATATTCACACATAAAAATAAAATAAAA [CACACA_site4774]” belongs 9.2 ± 0.13; to “AAGAACCATATTTAAACACACATACCTATATAAATA [CACACA_site7553]”, 7.68 ± 0.53; to “ATATATATATATTACACACACACAAAAAAAATAAAG [CACACA_site118]”, 9.07 ± 0.18. For “GATAGACACGTGCACACATGCAATACTTTATTCAGT [TGCATGCA_site778]”, the “gcPBM binding intensity (ln)” value was 10.1 ± 0.32. With “GAATAAATTAAAAACGCATGTATCATTACTACATAA [TGCATGCA_site111]” the figure was 7.36 ± 0.48; with “TAAAATATGTCATGGGTGCTTCTTTTTATACCTATG [GTGCAC_site9888]”, 8.49 ± 0.38; with TATTATTCAAAATTTGTGCACAAAATTAAAGGAACA, 10.8 ± 0.27. With “ATAGGCACTTTTTGCACACGTATGAATAACAAAATA [CACACA_site5069]”, the “gcPBM binding intensity (ln)” value was 9.54 ± 0.13.

Take TTATAAATTTAAAAAGTGCATAATAATAACAAAAAG: the “gcPBM binding intensity (ln)” value worked out at 11.2 ± 0.67.

Take AAAAGTCTCTTTTTAGTGCACATTTTATTTAAATAT: the “gcPBM binding intensity (ln)” value was determined as 11.32 ± 0.078. With ATAATATATGTATGTATGCACTTTTATTATTTTTTT the figure was 8.96 ± 0.15. To “AAAATAAAATTAGTTGCATGCAACTTAAACAGAAAT [TGCATGCA_site860]” belongs 8.14 ± 0.63.

With “TATATATATATGTGCACACATATATAATATGTATAA [CACACA_site715]”, the “gcPBM binding intensity (ln)” value was found to be 10.1 ± 0.42. Take AGTGACACCAAAGGGGTGCAATGAAATTAAAAATAT: the “gcPBM binding intensity (ln)” value came out at 10.7 ± 0.24. On to “AGTAGGCATATTGGTTGTACAAAAAAATTATGCACC [XGTACX_site8925]”, for which the “gcPBM binding intensity (ln)” value was 11.2 ± 0.61. As for “CATCATAGAGTGGAGTGTACAAATATGTCAACATAT [XGTACX_site2264]”, the “gcPBM binding intensity (ln)” value was 7.99 ± 0.55. Take “ATAAATTCATATATGAGTACTAAAAATATCTTTTTC [XGTACX_site5541]”: the “gcPBM binding intensity (ln)” value was determined as 7.61 ± 0.45.

On to AAATAAATAAATAGAGTGCATATATATATATATTTT, for which the “gcPBM binding intensity (ln)” value was determined as 10.01 ± 0.042. Regarding “TTGTTCATTATGCACAGTACATAAAAAGTAAAAAAA [XGTACX_site2403]”, the “gcPBM binding intensity (ln)” value came out at 10 ± 0.65. With “TTTTCTATTTAATTGGTGCACTGATATATACACATA [GTGCAC_site9533]”, the “gcPBM binding intensity (ln)” value was 11.3 ± 0.54. To “ATTGAACACATCTATGCATGCACGGAAAAAAGTACA [TGCATGCA_site401]” belongs 11 ± 0.28. Consider AAAAAAAAAATACAGGTGCAATAAGAAAAAAATGGT, for which the “gcPBM binding intensity (ln)” value stood at 11.4 ± 0.57.

For the sequence “ATGTCAAATTTTTGTGCACACATATATAGTTATTAT [CACACA_site2242]”, the “gcPBM binding intensity (ln)” value came to 10.78 ± 0.028.

On to “ATATATATATATAATGCACACATTATGAATTATGTA [CACACA_site3384]”, for which the “gcPBM binding intensity (ln)” value worked out at 11.3 ± 0.26. Regarding TTTCTTTTTAAATAGGTGCATATTTTTATAAATATA, the “gcPBM binding intensity (ln)” value is 9.95 ± 0.42. For “CATATTATATTCTGCTTACACACATATATATATATA [CACACA_site3059]”, the “gcPBM binding intensity (ln)” value was found to be 9.36 ± 0.29.

With “AATGGGTTACACATATGTACATAAAATATAAAAAAT [XGTACX_site3440]”, the “gcPBM binding intensity (ln)” value was determined as 8.06 ± 0.73.

Regarding “TATCCCTTAGAATACACACCCATATGAGGGTGAACT [CACACA_site5610]”, the “gcPBM binding intensity (ln)” value worked out at 7.76 ± 0.26. As for “ATATATATATAGTACGCACACATAGTTGTACATTAA [CACACA_site2787]”, the “gcPBM binding intensity (ln)” value worked out at 9.21 ± 0.13. On to “GTGAAATATGCAAACACACACGAGAAAAATGTATAT [CACACA_site7488]”, for which the “gcPBM binding intensity (ln)” value was found to be 8.19 ± 0.91.

With “ATAATAAAAATAAGAGAATAAAAATGCAATTTAATG [CACACA_negctrl_site878]”, the “gcPBM binding intensity (ln)” value turned out to be 7.95 ± 0.47. On to “GCACATATGAATATAATACACACTTGTATTATTAAT [CACACA_site1841]”, for which the “gcPBM binding intensity (ln)” value was found to be 8.1 ± 0.52.

For the sequence “TATATTGCAAAAAGTACACACATAAATAAATACATA [CACACA_site6589]”, the “gcPBM binding intensity (ln)” value turned out to be 8.2 ± 0.24. To “AAAAAAAAAATATATTGTACAATATTGTAGCTATAT [XGTACX_site7180]” belongs 7.67 ± 0.49. To “TGTGTATTTATAAATACACACCAAATGTTAATATAT [CACACA_site6904]” belongs 8.03 ± 0.47; to “TTATATATATATATATATATATATATATATATAAAT [GTGCAC_negctrl_site126]”, 8.41 ± 0.23.
